This is a sample that favours compounds with a hit; in the whole collection about 1.4% have one here.
pAkt inh: Akt phosphorylation inhibition. Neuro2A IGF-stimulated pAkt S473 HTRF, 20 min; hits give low values. activity change, % for hits at 50 µM. 360,000 tested, 0.32% active; in the data active = activity change below about -80%; inconclusive = mostly about -51% to -80%; note: % is set by controls: 0 for no effect and ±100 for the full control effect
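Single-point screen (50 µM final compound) in Neuro2A cells stimulated 20 min with 6 nM IGF at 37 deg C. After lysis, Ser473-phosphorylated Akt read by HTRF (ex 330 nm, em 615/665 nm) as the 665/615 ratio.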
PTAP TSG101 blk: blocks PTAP/TSG101 interaction to inhibit HIV-1 budding; Q99816; Fluorescence polarization, FITC-PTAP peptide / Tsg101 binding; Potency, µM (highest dose often 115 µM), for inactives: at the highest dose activity change, negative = inhibition, usual class: inhibitors; 340,000 tested, under 10 active; AID 493005; active = well fitted inhibition curve with a large enough effect in the main read-out, with a control signal flat, not every such curve was filed as active; inconclusive = small, poorly fitted or top-dose-only effect, or effect the other way, or a change in a side signal; inactive = no such curve, though single readings can be large or run the other way; note: potency is the fitted concentration of half-maximal effect; % of control where 0% means no effect
Target sequence (Q99816 whole entry, looked up): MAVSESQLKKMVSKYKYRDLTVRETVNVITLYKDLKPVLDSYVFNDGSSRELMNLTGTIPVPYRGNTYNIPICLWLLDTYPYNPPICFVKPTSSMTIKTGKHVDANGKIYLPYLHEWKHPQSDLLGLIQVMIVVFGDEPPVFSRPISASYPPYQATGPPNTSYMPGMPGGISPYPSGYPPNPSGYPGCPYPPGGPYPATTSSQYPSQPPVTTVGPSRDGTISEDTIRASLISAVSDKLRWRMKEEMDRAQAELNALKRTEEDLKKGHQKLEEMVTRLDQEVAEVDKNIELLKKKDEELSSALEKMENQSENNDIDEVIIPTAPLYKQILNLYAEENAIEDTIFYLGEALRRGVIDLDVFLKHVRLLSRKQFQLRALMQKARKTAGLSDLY
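Tsg101 binding domain (10 uM final) was mixed with compound and a FITC-labeled PTAP peptide (50 nM final) in HEPES pH 7.5 buffer with NaCl, Tween 20, EDTA and TCEP; fluorescence polarization was read after 20 min at r.t.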
12-LOX inh: inhibitors of human 12S-lipoxygenase ALOX12; P18054; purified 12hLO, xylenol orange hydroperoxide absorbance; Potency, µM (highest dose often 108 µM), for inactives: top-dose activity change, negative = inhibition, hits mostly inhibitors; 580,000 tested, 1.1% active; AID 1671190; note: potency is the fitted concentration of half-maximal effect; % is set by controls: 0 for no effect and ±100 for the full control effect
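Purified human 12hLO at 150 nM in 25 mM Hepes, 0.01% Triton X-100, pH 7.0, preincubated 15 min at room temperature with compound. Reaction started with 40 uM arachidonic acid, 30 min at room temperature. Hydroperoxide measured by Fe-xylenol orange, 573/405 nm absorbance ratio.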
Vif-A3G inh: inhibitors of Vif-APOBEC3G interaction. Q9HC16. HeLa A3G-eYFP + Vif (tagged APOBEC3G with the HIV-1 protein that degrades it), YFP fluorescence, overnight. Potency, µM (series often up to 46.1 µM), without a hit: top-dose activity, negative = active, actives largely listed as inhibitors. 410,000 tested, 0.076% active. AID 602310; note: potency is the fitted concentration of half-maximal effect; % is set by controls: 0 for no effect and ±100 for the full control effect; nearly all actives have a fitted effect of over 60% in size
Target sequence (Q9HC16 whole entry, looked up): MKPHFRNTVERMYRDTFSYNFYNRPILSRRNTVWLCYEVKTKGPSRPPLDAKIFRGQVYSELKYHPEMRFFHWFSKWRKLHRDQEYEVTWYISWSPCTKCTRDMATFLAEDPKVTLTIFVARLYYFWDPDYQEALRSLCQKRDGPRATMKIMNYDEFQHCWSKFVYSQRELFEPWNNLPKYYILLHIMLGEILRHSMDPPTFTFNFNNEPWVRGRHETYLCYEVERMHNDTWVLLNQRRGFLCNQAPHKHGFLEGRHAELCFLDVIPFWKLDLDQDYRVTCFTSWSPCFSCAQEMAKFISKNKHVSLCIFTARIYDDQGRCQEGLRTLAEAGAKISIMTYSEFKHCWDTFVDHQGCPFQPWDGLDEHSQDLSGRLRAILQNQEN
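HeLa cells stably expressing Vif and C-terminally eYFP-tagged A3G, seeded overnight at 37 deg C, then exposed to compound by pintool overnight at 37 deg C. Rise in yellow fluorescence (Ex 488/Em 500-530, Acumen) marks blocked Vif-driven A3G degradation.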
S-ASM inh: inhibitors of human secretory acid sphingomyelinase; AID 504937; placental ASM, HMU-PC fluorogenic substrate, 60 min; 340,000 tested, 0.006% active; P17405; Potency, µM (highest dose often 57.5 µM), for inactives: top-dose activity change, negative = inhibition, most hits filed as inhibitors; note: potency is the fitted concentration of half-maximal effect
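HMU-PC0 cleavage (9 uM final) by human placental ASM, 60 min at 37 °C following 10 min compound exposure at RT; stopped at pH 10, fluorescence Ex 386/Em 447 nm.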
Vif-A3F inh: blocks the Vif interaction with APOBEC3F. HeLa A3F-eYFP + Vif (tagged APOBEC3F with the HIV-1 protein that degrades it), YFP fluorescence increase. Potency, µM (highest dose often 46.1 µM), for the others: at the highest dose activity, negative = active. 390,000 tested, 0.2% active. AID 602313; note: potency is the fitted concentration of half-maximal effect; % of control where 0% means no effect; nearly all actives have a fitted effect of over 65% in size
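Fluorescence increase (Ex 488/Em 500-530) after overnight compound treatment at 37 deg C flags inhibition of Vif-driven A3F-eYFP loss in stable HeLa A3F-eYFP/Vif cells seeded overnight beforehand.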
* marks the source's active call; other numbers are inactive results; i = inactive; ? = inconclusive; / = no result shown; ! = not active in a repeat; [ ] = dose if it differs, or a comment. Unless noted, calls come from the whole dose curve; as a rule, active = well fitted curve in the direction sought with a large enough effect; inconclusive = small, poorly fitted or top-dose-only effect, or another doubt; inactive = no such curve, though single readings can be large; an effect the other way counts as inactive or inconclusive.

SMILES	pAkt inh	PTAP TSG101 blk	12-LOX inh	Vif-A3G inh	S-ASM inh	Vif-A3F inh
COc1cc(C)c(NC(=O)c2ccc3c(c2)NC(=O)CCS3)cc1OC	/	/	-30%	/	/	/
O=C(Nc1cccs1)N1CCNc2cnc(Nc3cccc(F)c3)nc2C1	/	/	-1%[176 µM]	/	/	/
Cn1c(=O)c2c(ncn2CCC(=O)NC(C)(C)C)n(C)c1=O	/	/	38%	/	/	/
C/C(CCC12CC3CC(CC(C3)C1)C2)=N\NC(N)=S	/	-8%	10µM*	-11%	-5%	?
O=C(O)C(c1c[nH]c2cc(OCc3ccccc3)ccc12)N1CCN(Cc2ccccc2)CC1 (stereo not drawn)	/	/	-12%	/	/	/
O=C(NC(=S)Nc1ccc2c(c1)OCCO2)c1ccco1	i	-2%	-19%	1%	2%	-6%
Cc1ccccc1NC(=S)NC1CCCC1	i	1%	?	2%	3%	-4%
Oc1ccc(-c2n[nH]c(=S)n2Cc2ccco2)cc1	i	-11%	?	0%	1%	-10%
O=C(O)CCCC(=O)N1N=C(c2ccsc2)CC1c1ccc(F)cc1 (stereo not drawn)	/	/	21%	/	/	/
C[C@@H](NC(=O)Nc1ccccc1)c1onc(-c2ccc(F)cc2)c1C(=O)O	/	/	63µM*	/	/	/
COc1ccc(CNC(=O)C[C@H]2C[C@H](C(=O)N3CCOCC3)[C@@]3(CCC4CCCC4)c4[nH]c5cc(-c6ccco6)ccc5c4CCN3C2=O)cc1OC	i	0%	40µM*	0%	-19%	6%
Cn1cc(/C=C2\SC(=S)N(NC(=O)c3cccc(Cl)c3)C2=O)c2ccccc21	i	?	-9%	?	?	7.9µM*
Cc1cccc(-c2n[nH]c(=S)n2Cc2ccccc2)c1	i	-8%	?	5%	-4%	-15%
COc1ccc(CN2C(=O)C(CC(=O)NCCN3CCOCC3)CC(C(=O)N(C)C)=C2C)cc1 (stereo not drawn)	i	/	4%	0%	/	-13%
Cc1ccccc1C(=O)N1CCC(c2nn(-c3ccccc3)c(=O)[nH]2)CC1	/	/	35%	/	/	/
Cc1ccc(C(=O)/C=C/c2ccc(-c3cc(Cl)ccc3Cl)o2)cc1	/	/	5µM*	/	/	/
CCOc1ccc(-c2noc(-c3cc(-c4ccco4)n[nH]3)n2)cc1	/	/	1%	/	/	/
Cc1cccc(-c2noc([C@@H]3Cc4nc[nH]c4CN3C(=O)NC3CCCCC3)n2)c1	/	/	13µM*	/	/	/
Cc1cc(C)c(NC(=O)C2=Cc3sc4c(c3CS2)CCCC4)c(C)c1	/	/	28µM*	/	/	/
Cc1cc(NC(=O)CCN2CCN(C/C=C/c3ccccc3)CC2)ccc1Br	i	0%	6.3µM*	-13%	-2%	7%
CCOc1ccc(C(N)=S)cc1	/	/	14µM*	/	/	/
Cn1cccc1C(=O)N1CCCCCCNC(=O)[C@@H]2CCC[C@@H]21	/	/	50%	/	/	/
Cc1cc2ccccn2c1C(=O)c1ccncc1	i	-7%	0%	1%	-6%	0%
CN1/C(=C/C(=O)C(F)(F)C(F)(F)C(F)(F)F)Sc2ccccc21	/	/	6%	/	/	/
CCNC(=O)C(C)NC(=O)C1CCC(C(C)(C)C)CC1 (stereo not drawn)	/	/	20%	/	/	/
SMILES	pAkt inh	PTAP TSG101 blk	12-LOX inh	Vif-A3G inh	S-ASM inh	Vif-A3F inh
Cc1ccc(S(=O)(=O)CCC(=O)OCC(=O)NC2CCCC2)cc1	/	/	3%	/	/	/
O=C(c1ccc(Cn2nnc3ccccc32)cc1)N1CCN(S(=O)(=O)c2ccccc2)CC1	/	/	3%	/	/	/
COc1ccccc1CNC(=O)C1CCCN(c2nn3cc(-c4ccc(C)cc4)nc3s2)C1 (stereo not drawn)	/	/	13%	/	/	/
Cc1ccc(S(=O)(=O)Nc2nc(C)c(NC(=O)Nc3ccc(Cl)cc3Cl)s2)cc1	i	-2%	2µM*	0%	-18%	2%
CCC1(c2ccc(Cl)cc2)NC(=S)N(c2ccc(C)cc2)N1 (stereo not drawn)	i	-4%	28µM*	0%	-10%	0%
COc1ccc(/C=C/C(=O)c2ccc([N+](=O)[O-])o2)cc1OC	i	-2%	0%	7.9µM*	-8%	?
COc1ccc(/C(C)=C2\SC(=S)N(CCC(=O)O)C2=O)cc1	i	-9%	-3%	4%	0%	0%
COc1ccc(-c2cc(C(=O)NCc3ccc(Cl)cc3)no2)cc1OC	-92%*	1%	-21%	4%	6%	-14%
CC1CCCN(C(=S)SCC(=O)O)C1 (stereo not drawn)	i	-1%	0%	-1%	3%	-8%
Cc1noc([C@@H](C)NC(=O)Nc2ccc(Cl)cc2)c1C(=O)O	/	/	20µM*	/	/	/
C=C(C)CNCC1(O)CCCN(Cc2cccc(F)c2F)C1=O (stereo not drawn)	/	/	50%	/	/	/
Nc1sc(-c2ccccc2)cc1C(=O)NCCc1ccc(Cl)cc1	i	/	40µM*	/	/	/
Cc1c[n+](=O)c2ccccc2n1[O-]	/	/	-12%	/	/	/
CCN(CC)CCn1c2ccccc2c2n[nH]c(=S)nc21	i	3%	32µM*	-8%	-1%	2%
NNc1nc2c(F)cc(F)cc2s1	i	2%	40µM*	-10%	-3%	-6%
Cc1cc(C2CCCCC2)n(O)c(=O)c1	/	-2%	40µM*!	?	-7%	4%
CCn1c(COc2ccc(Cl)cc2)n[nH]c1=S	/	/	16µM*	/	/	/
C/C(=N\NC(=O)c1ccc(Br)cc1)c1ccccc1	-111%*	-1%	0%	3%	0%	8%
Cc1ccc2c(c1)cc(C(=O)NCCN(C)C)n2C	/	/	-29%	/	/	/
Nc1ccsc1C(=O)N1CCC2(CCC(=O)N(CC3CCCO3)C2)CC1 (stereo not drawn)	/	/	7.9µM*	/	/	/
C=CCn1c(NCc2ccc3c(c2)OCO3)nc2ccccc21	i	-2%	0%	-9%	0%	0%
CC(C)c1nc(OCC(=O)NCc2ccccc2)c(C#N)c2c1CCCC2	/	/	1%	/	/	/
COc1ccc(NC(=O)c2cc(-c3ccc(OC)c(OC)c3)on2)cc1OC	-88%*	/	3%	-7%	6%	8%
S=c1[nH]nc(Cc2ccccc2)n1Cc1ccco1	i	-11%	35µM*	0%	-2%	0%
Cc1cc(CS(=O)(=O)Cc2cccc(Cl)c2)no1	/	/	-8%	/	/	/
C[N+](C)(C)C/C=C1/COCO1	i	-3%	11µM*!	1%	-1%	1%
COc1ccc(-n2c(=S)[nH]c3ccccc32)cc1	i	-6%	28µM*	1%	-1%	0%
c1cnc(SCCOc2ccc3c(c2)CCC3)nc1	-117%*	-2%	2%	1%	2%	0%
COc1cc(/C=C/c2ccc(O)cc2)cc(OC)c1	i	1%	?	0%	4%	1%
O=C(CC12CC3CC(CC(C3)C1)C2)NC(=S)NCc1ccco1	i	-3%	28µM*	0%	-1%	?
